AMA1 RON2 block – qHTS for Inhibitors of AMA1-RON; Towards Development of Antimalarial Drug Lead: Primary Screen; AlphaScreen AMA1-biotinylated RON2 peptide binding; Potency, µM (series often up to 58.2 µM), actives largely listed as inhibitors; 360,000 compounds, 0.2% hits; also: nearly all actives have a fitted effect of over 45% in size
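AMA1 (3D7) with his tag at 25 nM final met compounds first, then biotinylated RON2 peptide at 25 nM; detection used donor plus acceptor beads, 10 µg/mL apiece, read by AlphaScreen after 30 min at room temperature.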
Pf growth 48h – Primary qHTS for delayed death inhibitors of the malarial parasite plastid, 48 hour incubation. 310,000 compounds, 5.9% hits. P. falciparum luciferase growth in erythrocytes, 48 h. Potency, µM (highest dose often 28.7 µM), most hits filed as inhibitors
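Luciferase-expressing parasites in RBCs, 2% Hct / 0.1% parasitemia final; RPMI 1640 + 0.5% Albumax; 37 C, 5% CO2, one generation; luminescence read-out, lower signal = inhibition.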
Shiga inhibitor – A qHTS for Small Molecule Inhibitors of Shiga Toxin; Vero cells, Shiga toxin protein synthesis inhibition reporter; inhibition, % at 38.7 µM; 290,000 compounds, 9.2% hits; AID 2315, 2010; in the data active = inhibition mostly above about 28%, no sharp cut-off; inactive = mostly below about 43%
CHX counter – Cycloheximide Counterscreen for Small Molecule Inhibitors of Shiga Toxin; cell reporter, cycloheximide protein synthesis inhibition counterscreen; max response, %; 300,000 compounds, 12% hits; AID 2314, 2010; in the data active = max response mostly above about 13%, no sharp cut-off; inactive = mostly below about 14%; also: read at 38.3 µM for the half of the compounds with a filed dose
Pf growth 96h – Primary qHTS for delayed death inhibitors of the malarial parasite plastid, 96 hour incubation; P. falciparum luciferase reporter growth, 96 h; 320,000 compounds, 6.9% hits; AID 504834, 2011; Potency, µM (titrated, usually from 28.7 µM), actives largely listed as inhibitors
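P. falciparum expressing integrated firefly luciferase grown in erythrocytes (2% hematocrit, 0.05% parasitemia final) with compounds for 96 hours at 37 C, 5% CO2. Growth inhibition read as loss of luminescence after adding luciferase detection reagent.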
HCV inh – qHTS Assay for Inhibitors of Hepatitis C Virus (HCV); Huh7.5.1 HCVcc-Cre infection, luciferase reporter, 44 h; Potency, µM (highest dose often 41.8 µM), hits mostly inhibitors; 340,000 compounds, 3.4% hits; AID 651820, 2012
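Antiviral activity was scored by luciferase reporter output from cells infected with HCVcc-Cre (~0.5 moi) in presence of compound, 44 h infection period, cells seeded 1,000/well 4 h prior.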
CLK4 cf ADPGlo – Confirmaiton Assay for Inhibitors of CDC-like Kinase 4 (ADP-Glo Assay) | shares compounds with Pf growth 48h | recombinant Clk4, RS peptide, ADP-Glo luminescence | Potency, µM (doses to about 80 µM), actives largely listed as inhibitors | 65 compounds, 80% hits
Target sequence (Q9HAZ1 whole entry, looked up): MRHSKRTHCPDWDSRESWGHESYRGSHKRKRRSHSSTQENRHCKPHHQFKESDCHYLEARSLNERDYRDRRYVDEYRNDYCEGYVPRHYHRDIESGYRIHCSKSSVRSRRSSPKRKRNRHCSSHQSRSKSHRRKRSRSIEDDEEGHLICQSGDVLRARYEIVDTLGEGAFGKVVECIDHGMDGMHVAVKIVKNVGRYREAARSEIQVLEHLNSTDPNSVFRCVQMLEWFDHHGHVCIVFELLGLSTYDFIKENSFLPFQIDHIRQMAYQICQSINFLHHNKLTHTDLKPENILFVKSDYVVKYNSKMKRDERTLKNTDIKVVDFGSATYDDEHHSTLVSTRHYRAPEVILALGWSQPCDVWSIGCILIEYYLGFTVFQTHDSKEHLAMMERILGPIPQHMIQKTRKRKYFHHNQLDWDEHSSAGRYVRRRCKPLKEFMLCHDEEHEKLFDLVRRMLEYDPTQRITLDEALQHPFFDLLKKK
CLK4 cf ADP-FP – Confirmation Assay for Inhibitors of CDC-like Kinase 4 (ADP-FP Assay). recombinant Clk4, ADP Transcreener FP, RS peptide. shares compounds with Pf growth 48h. Potency, µM (highest dose often 80 µM), most hits filed as inhibitors. 65 compounds, 70% hits
HCV inh confirm – qHTS Assay for Inhibitors of Hepatitis C Virus (HCV): Confirmation Assay for Cherry-picked Compounds | shares compounds with HCV inh | HCVcc-Cre infectious virus cell assay, luciferase, inhibition | Potency, µM (series often up to 41.8 µM), actives largely listed as inhibitors | 640 compounds, 78% hits; also: nearly all actives have a fitted effect of over 80% in size
HCV cytotox – qHTS Assay for Inhibitors of Hepatitis C Virus (HCV): Cytotoxicity Counterscreen for Cherry-picked Compounds. HCV host cell line cytotoxicity counterscreen. 640 compounds, 22% hits. shares compounds with HCV inh. Potency, µM (top dose mostly 41.8 µM), usual class: inhibitors;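 also: 44 h compound exposure; nearly all actives have a fitted effect of over 55% in size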
Hits are given with their value; i = inactive; ? = inconclusive; nt = no result shown. Most compounds without a hit are left out; they make up all but 21% or so of the library. Unless noted, calls follow the shape of the dose curve; as a rule, active = well fitted curve in the direction sought with a large enough effect; inconclusive = small, poorly fitted or top-dose-only effect, or another doubt; inactive = no such curve, though single readings can be large; an effect the other way counts as inactive or inconclusive.

SMILES	AMA1 RON2 block	Pf growth 48h	Shiga inhibitor	CHX counter	Pf growth 96h	HCV inh	CLK4 cf ADPGlo	CLK4 cf ADP-FP	others
Cc1cccc(CNc2ncnc3ccc(-c4ccccc4Cl)cc23)c1	nt	5.2µM	nt	nt	1.5µM	nt	7.9µM	?
c1csc(CNc2ncnc3ccc(-c4ccc5c(c4)OCO5)cc23)c1	nt	?	nt	nt	?	nt	0.071µM	0.045µM
c1csc(CNc2ncnc3ccc(-c4ccoc4)cc23)c1	nt	?	nt	nt	?	nt	0.22µM	0.25µM
CCN(CC(=O)NCc1ccc(Cl)cc1)C(=O)CSCC(=O)Nc1cccc(C)c1	i	i	i	i	i	i	nt	nt
CC(C)n1c(NCCc2ccccc2)nc2c1c(=O)n(C)c(=O)n2C	i	i	i	i	i	?	nt	nt	HCV inh confirm=7.9µM;HCV cytotox=?
O=C1NC(=O)C(Cc2c[nH]c3ccccc23)N1 (stereo not drawn)	i	i	i	i	i	i	nt	nt
Cc1cccc(-c2ccc3ncnc(NCc4cccc(F)c4)c3c2)c1	nt	0.042µM	nt	nt	1.3µM	nt	4µM	7.9µM
CC(=O)c1ccc(N2CCN(S(=O)(=O)c3ccc4c(c3)NC(=O)CO4)CC2)cc1	i	i	i	i	?	i	nt	nt
COc1ccc(C(=O)NC(=S)NCc2cccnc2)cc1Br	i	i	i	i	i	?	nt	nt
Fc1cccc(CNc2ncnc3ccc(-c4cccnc4)cc23)c1	nt	?	nt	nt	15µM	nt	2.8µM	6.3µM
O=C(N/N=C/c1ccc(Br)cc1)c1ccc(NC(=O)c2ccccc2)cc1	i	nt	nt	nt	nt	i	nt	nt
O=S(=O)(Nc1ccc(-n2cnnn2)cc1)c1ccc(Cl)s1	i	nt	nt	nt	nt	i	nt	nt
CC(=O)Nc1nnc(-c2c(-c3c(Cl)cccc3Cl)noc2C)o1	i	i	i	i	i	i	nt	nt
CCOc1ccc(CCNc2nc3c(c(=O)n(C)c(=O)n3C)n2CC)cc1OCC	i	i	i	i	i	5.6µM	nt	nt	HCV inh confirm=6.3µM;HCV cytotox=14µM
Cc1cccc(CNc2ncnc3ccc(-c4cccc(Cl)c4)cc23)c1	nt	6.6µM	nt	nt	4.1µM	nt	13µM	?
Cc1cccc(CNc2ncnc3ccc(-c4ccc5c(c4)OCO5)cc23)c1	nt	5.9µM	nt	nt	3.3µM	nt	0.11µM	0.1µM
CCOC(=O)C1=C(C)OC(=CC=Cc2ccccc2)C1=O	i	nt	nt	nt	nt	nt	nt	nt
Fc1cccc(CNc2ncnc3ccc(-c4ccccc4Cl)cc23)c1	nt	5.9µM	nt	nt	2.1µM	nt	7.9µM	10µM
O=C(Nc1ccnn1C1CCN(C2CCC2)CC1)c1ccccc1Cl	i	i	i	i	i	i	nt	nt
CCCNC(=O)C1(C)CCCN(Cc2ccc(-c3ccccc3)cc2)C1 (stereo not drawn)	i	nt	nt	nt	nt	nt	nt	nt
CC(C)(C)NC(=O)c1nn2c(C(F)(F)F)cc(-c3ccccc3)nc2c1Br	i	i	nt	i	i	i	nt	nt
CC(C)CNC(=O)c1cc(S(=O)(=O)N2CCOCC2)ccc1N1CCCC1	i	?	i	i	?	i	nt	nt
CN(Cc1ccco1)c1ncnc2ccc(-c3ccc4c(ccn4C)c3)cc12	nt	10µM	nt	nt	9.3µM	nt	14µM	?
Nc1ncn(-c2ncc(C(F)(F)F)cc2Cl)n1	i	i	i	i	?	i	nt	nt
O=C(O)c1ccc(SCc2cnc(Cl)s2)cc1	i	i	i	i	i	i	nt	nt
